# Results published in publication PMC11062922 (Nature Chemical Biology, 2023).
# Read-outs that look alike come from different tables or passages of the source.
# Tested on: PRKD2
# Details: read-out: apparent Kd, n = 1
substance,measurement,setting,value
Lestaurtinib,potency estimated from few doses,"compound concentrations:100 nM and 1000 nM (sheet 'Lestaurtinib' of Supplementary Table 1),run:Lestaurtinib_02364_R3,Plate:MR002",45.4 nM
same,potency estimated from few doses,"compound concentrations:100 nM and 1000 nM (sheet 'Lestaurtinib' of Supplementary Table 1),run:Lestaurtinib_02367_R2,Plate:MR003",43.5 nM
same,potency estimated from few doses,"compound concentrations:100 nM and 1000 nM (sheet 'Lestaurtinib' of Supplementary Table 1),run:Lestaurtinib_02367_R3,Plate:MR003",44.3 nM
same,potency estimated from few doses,"compound concentrations:100 nM and 1000 nM (sheet 'Lestaurtinib' of Supplementary Table 1),run:Lestaurtinib_02381_R1,Plate:MR004",50.1 nM
same,potency estimated from few doses,"compound concentrations:100 nM and 1000 nM (sheet 'Lestaurtinib' of Supplementary Table 1),run:Lestaurtinib_02381_R2,Plate:MR004",54.4 nM
same,potency estimated from few doses,"compound concentrations:100 nM and 1000 nM (sheet 'Lestaurtinib' of Supplementary Table 1),run:Lestaurtinib_02381_R3,Plate:MR004",41.5 nM
same,potency estimated from few doses,"compound concentrations:100 nM and 1000 nM (sheet 'Lestaurtinib' of Supplementary Table 1),run:Lestaurtinib_02407_R2,Plate:MR005",51.1 nM
same,potency estimated from few doses,"compound concentrations:100 nM and 1000 nM (sheet 'Lestaurtinib' of Supplementary Table 1),run:Lestaurtinib_02407_R3,Plate:MR005",45.8 nM
same,potency estimated from few doses,"compound concentrations:100 nM and 1000 nM (sheet 'Lestaurtinib' of Supplementary Table 1),run:Lestaurtinib_02422_R1,Plate:MR006",40.9 nM
same,potency estimated from few doses,"compound concentrations:100 nM and 1000 nM (sheet 'Lestaurtinib' of Supplementary Table 1),run:Lestaurtinib_02422_R2,Plate:MR006",24 nM
same,potency estimated from few doses,"compound concentrations:100 nM and 1000 nM (sheet 'Lestaurtinib' of Supplementary Table 1),run:Lestaurtinib_02422_R3,Plate:MR006",41 nM
same,potency estimated from few doses,"compound concentrations:100 nM and 1000 nM (sheet 'Lestaurtinib' of Supplementary Table 1),run:Lestaurtinib_02437_R1,Plate:MR007",45.2 nM
same,potency estimated from few doses,"compound concentrations:100 nM and 1000 nM (sheet 'Lestaurtinib' of Supplementary Table 1),run:Lestaurtinib_02437_R2,Plate:MR007",74.6 nM
same,potency estimated from few doses,"compound concentrations:100 nM and 1000 nM (sheet 'Lestaurtinib' of Supplementary Table 1),run:Lestaurtinib_02437_R3,Plate:MR007",3.14 nM
same,potency estimated from few doses,"compound concentrations:100 nM and 1000 nM (sheet 'Lestaurtinib' of Supplementary Table 1),run:Lestaurtinib_02438_R1,Plate:MR008",45.4 nM
same,potency estimated from few doses,"compound concentrations:100 nM and 1000 nM (sheet 'Lestaurtinib' of Supplementary Table 1),run:Lestaurtinib_02438_R2,Plate:MR008",51 nM
same,potency estimated from few doses,"compound concentrations:100 nM and 1000 nM (sheet 'Lestaurtinib' of Supplementary Table 1),run:Lestaurtinib_02438_R3,Plate:MR008",31.7 nM
same,potency estimated from few doses,"compound concentrations:100 nM and 1000 nM (sheet 'Lestaurtinib' of Supplementary Table 1),run:Lestaurtinib_02443_R2,Plate:MR009",43.2 nM
same,potency estimated from few doses,"compound concentrations:100 nM and 1000 nM (sheet 'Lestaurtinib' of Supplementary Table 1),run:Lestaurtinib_02473_R3,Plate:MR010",38.9 nM
same,potency estimated from few doses,"compound concentrations:100 nM and 1000 nM (sheet 'Lestaurtinib' of Supplementary Table 1),run:Lestaurtinib_02482_R2,Plate:MR011",50.4 nM
same,potency estimated from few doses,"compound concentrations:100 nM and 1000 nM (sheet 'Lestaurtinib' of Supplementary Table 1),run:Lestaurtinib_02482_R3,Plate:MR011",42.2 nM
same,potency estimated from few doses,"compound concentrations:100 nM and 1000 nM (sheet 'Lestaurtinib' of Supplementary Table 1),run:Lestaurtinib_02487_R2,Plate:MR012",40.1 nM
same,potency estimated from few doses,"compound concentrations:100 nM and 1000 nM (sheet 'Lestaurtinib' of Supplementary Table 1),run:Lestaurtinib_02487_R3,Plate:MR012",67.4 nM
same,potency estimated from few doses,"compound concentrations:100 nM and 1000 nM (sheet 'Lestaurtinib' of Supplementary Table 1),run:Lestaurtinib_02496_R1,Plate:MR013",47.4 nM
same,potency estimated from few doses,"compound concentrations:100 nM and 1000 nM (sheet 'Lestaurtinib' of Supplementary Table 1),run:Lestaurtinib_02496_R2,Plate:MR013",58.1 nM
same,potency estimated from few doses,"compound concentrations:100 nM and 1000 nM (sheet 'Lestaurtinib' of Supplementary Table 1),run:Lestaurtinib_02496_R3,Plate:MR013",50.5 nM
same,potency estimated from few doses,"compound concentrations:100 nM and 1000 nM (sheet 'Lestaurtinib' of Supplementary Table 1),run:Lestaurtinib_02566_R1,Plate:MR014",67.2 nM
same,potency estimated from few doses,"compound concentrations:100 nM and 1000 nM (sheet 'Lestaurtinib' of Supplementary Table 1),run:Lestaurtinib_02566_R2,Plate:MR014",39.4 nM
same,potency estimated from few doses,"compound concentrations:100 nM and 1000 nM (sheet 'Lestaurtinib' of Supplementary Table 1),run:Lestaurtinib_02566_R3,Plate:MR014",46.5 nM
same,potency estimated from few doses,"compound concentrations:100 nM and 1000 nM (sheet 'Lestaurtinib' of Supplementary Table 1),run:Lestaurtinib_02572_R1,Plate:MR015",38.1 nM
same,potency estimated from few doses,"compound concentrations:100 nM and 1000 nM (sheet 'Lestaurtinib' of Supplementary Table 1),run:Lestaurtinib_02572_R2,Plate:MR015",52 nM
same,potency estimated from few doses,"compound concentrations:100 nM and 1000 nM (sheet 'Lestaurtinib' of Supplementary Table 1),run:Lestaurtinib_02572_R3,Plate:MR015",82.5 nM
same,potency estimated from few doses,"compound concentrations:100 nM and 1000 nM (sheet 'Lestaurtinib' of Supplementary Table 1),run:Lestaurtinib_02577_R3,Plate:MR016",35.8 nM
same,potency estimated from few doses,"compound concentrations:100 nM and 1000 nM (sheet 'Lestaurtinib' of Supplementary Table 1),run:Lestaurtinib_02584_R1,Plate:MR017",50.7 nM
same,potency estimated from few doses,"compound concentrations:100 nM and 1000 nM (sheet 'Lestaurtinib' of Supplementary Table 1),run:Lestaurtinib_02584_R3,Plate:MR017",33 nM
same,potency estimated from few doses,"compound concentrations:100 nM and 1000 nM (sheet 'Lestaurtinib' of Supplementary Table 1),run:Lestaurtinib_02601_R2,Plate:MR018",54.7 nM
same,potency estimated from few doses,"compound concentrations:100 nM and 1000 nM (sheet 'Lestaurtinib' of Supplementary Table 1),run:Lestaurtinib_02601_R3,Plate:MR018",50.7 nM
same,potency estimated from few doses,"compound concentrations:100 nM and 1000 nM (sheet 'Lestaurtinib' of Supplementary Table 1),run:Lestaurtinib_02606_R1,Plate:MR019",41.7 nM
same,potency estimated from few doses,"compound concentrations:100 nM and 1000 nM (sheet 'Lestaurtinib' of Supplementary Table 1),run:Lestaurtinib_02624_R1,Plate:MR020",52.8 nM
same,potency estimated from few doses,"compound concentrations:100 nM and 1000 nM (sheet 'Lestaurtinib' of Supplementary Table 1),run:Lestaurtinib_02624_R3,Plate:MR020",37.9 nM
same,potency estimated from few doses,"compound concentrations:100 nM and 1000 nM (sheet 'Lestaurtinib' of Supplementary Table 1),run:Lestaurtinib_02724_R1,Plate:MR021",39.4 nM
same,potency estimated from few doses,"compound concentrations:100 nM and 1000 nM (sheet 'Lestaurtinib' of Supplementary Table 1),run:Lestaurtinib_02724_R2,Plate:MR021",50.8 nM
same,potency estimated from few doses,"compound concentrations:100 nM and 1000 nM (sheet 'Lestaurtinib' of Supplementary Table 1),run:Lestaurtinib_02724_R3,Plate:MR021",44.7 nM
